Screens as filed in PubChem BioAssay.
This excerpt belongs to a sample that is enriched for hits.
FECH inh: human FECH heme synthesis enzyme inhibition; purified FECH, Ni-mesoporphyrin absorbance 550 nm; calls only at 10 µM (by protocol); actives 3.3% (n = 20,000);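 active means enzyme reaction rate more than 3 SD below the solvent-only control wells on the same plate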;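 further: lower slope than DMSO wells means FECH inhibition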
Target sequence (P22830 whole entry, looked up): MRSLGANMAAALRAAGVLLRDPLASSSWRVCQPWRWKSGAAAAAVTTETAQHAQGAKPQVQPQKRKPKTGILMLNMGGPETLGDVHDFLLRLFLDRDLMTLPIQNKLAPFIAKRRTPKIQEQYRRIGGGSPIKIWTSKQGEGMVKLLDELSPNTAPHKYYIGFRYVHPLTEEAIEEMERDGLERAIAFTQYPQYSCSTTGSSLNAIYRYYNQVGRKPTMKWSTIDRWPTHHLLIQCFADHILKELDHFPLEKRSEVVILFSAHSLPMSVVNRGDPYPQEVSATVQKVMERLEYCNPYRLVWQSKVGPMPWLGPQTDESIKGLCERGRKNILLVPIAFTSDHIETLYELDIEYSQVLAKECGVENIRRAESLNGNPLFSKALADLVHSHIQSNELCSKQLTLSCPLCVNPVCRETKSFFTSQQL
Of the large screens only hits and unclear results are named; the others gave an inactive call.

CC(C)(C)c1ccc(-c2nc3nc(CNc4ccc(Br)cc4)cc(=O)n3[nH]2)cc1	none
Cc1ccc(CN2CCCN(CC(=O)NCc3ccccc3Cl)S2(=O)=O)cc1	FECH inh active
Cn1c(=O)c(C(=O)Nc2ccc(Oc3ccc(Cl)cc3)cc2)nc2ccccc21	FECH inh active
CCC(C)NC(=O)c1ccc(Cn2c(=O)c3cc(OC)c(OC)cc3n(CC(N)=O)c2=O)cc1 (stereo not drawn)	none
Cc1cc(NC(=O)c2cccc(C(F)(F)F)c2)n(-c2ncnc3c2cnn3-c2ccc(Cl)cc2)n1	none
CCc1cc(Sc2ccc(NC(=O)c3cccc(F)c3)cc2)n2ncnc2n1	none
O=C(Nc1ccccc1)N1CCN(CCn2c(C(F)(F)F)nc3cccnc32)CC1	none
CCOc1ccccc1CNS(=O)(=O)c1cc(C(=O)N2CCCC2)cs1	none
O=C(CN1c2ccc(Br)cc2-c2ccccc2S1(=O)=O)NCc1cccnc1	FECH inh active
CCCc1cc(=O)n2[nH]c(CNc3ccc(CC)cc3)nc2n1	none
Cc1cccc(Cn2c(CNS(=O)(=O)c3ccc(F)cc3)nc3cccnc32)c1	none
CCN1CCCC(CNC(=O)c2cccc(S(C)(=O)=O)c2)C1 (stereo not drawn)	none
CCc1nc2nc3c(c(=O)n2[nH]1)CCC3	none
COc1ccc(-c2ncc3c(=O)n(Cc4cccnc4)c(=O)n(C)c3n2)cc1	FECH inh active
COc1ccccc1N(Cc1nc2nc(C)cc(C)n2n1)C(=O)CC(C)C	none
Cc1noc(C)c1CNC(C)COc1ccc2ccc(=O)oc2c1 (stereo not drawn)	none
COc1cccc(N2CCN(Cc3cn[nH]c3C(=O)O)C(C)C2=O)c1 (stereo not drawn)	none
CCCn1c(CNS(=O)(=O)c2ccc3c(c2)CCCC3)nc2cccnc21	none
Cc1cc(C)c(S(=O)(=O)Nc2cnc(N(C)CCCc3c(C)nn(C)c3C)c(C(=O)O)c2)cc1C	none
CCN(CC)c1ccc(Nc2nc(SC)nc(-c3ccccc3)c2C#N)cc1	none
COc1ccc(NC(=O)CN2CCN(Cc3ccccc3Cl)S2(=O)=O)cc1Cl	none
CCOc1ccc(N(Cc2nc3nc(C)cc(C)n3n2)C(=O)c2ccc(C(C)(C)C)cc2)cc1	none
CCCc1cc(=O)n2[nH]c(CNc3ccccc3CC)nc2n1	FECH inh active
O=C(Nc1cccc(C(F)(F)F)c1)c1nc(N2CCOCC2)c2oc3ccccc3c2n1	none
O=C(CCC(=O)N1CCOC2(CNCCOC2)C1)NC1CCCC1 (stereo not drawn)	none
Cc1nc2nc(Cc3cccc(F)c3)[nH]n2c(=O)c1C	none
Cc1ccc(S(=O)(=O)N(Cc2nc3nc(C)cc(C)n3n2)c2ccc(Cl)cc2)cc1	FECH inh active
CN1CC(=O)N(CC(=O)Nc2ccccn2)c2ccccc2C1=O	none
CC(C)N1CCN(C(=O)CCNc2nccc(CCC(F)(F)F)n2)CC1	none
COC(=O)c1cc2ccsc2n1CC(=O)Nc1c(C)cccc1C	none
Cc1ccc(-n2ncc3c(-n4nc(C)cc4NC(=O)C(C)Oc4ccccc4)ncnc32)c(C)c1 (stereo not drawn)	none
CC1c2cccn2CCN1C(=O)c1ccc(C#CC(C)(C)O)o1 (stereo not drawn)	none
CC(C)n1cnc2nc(CSc3ccccc3NC(=O)c3cccc(Cl)c3)cc(=O)n21	none
c1coc(-c2noc(CN3CCc4[nH]cnc4C34CCCCC4)n2)c1	none
Cc1ccc(C(NC(=O)CCc2scnc2C)c2ccncc2)cc1 (stereo not drawn)	none
CCc1c(C)nc2ncnn2c1Sc1ccc(NC(=O)Nc2ccc(C)c(F)c2)cc1	FECH inh active
Cc1ccc(N2C(=O)CCS2(=O)=O)cc1S(=O)(=O)Nc1ccccc1C(C)(C)C	none
CCc1ccc(-n2c(CN3CCN(S(=O)(=O)c4ccc(F)c(C)c4)CC3)nc3cccnc32)cc1	none
CN1CCCC1CCNC(=O)CCC(=O)NC1CCCC1 (stereo not drawn)	none
CN1CC(=O)N(CC(=O)Nc2cccc(-c3ccno3)c2)c2ccccc2C1=O	none
Cc1ccc(CN2CCCN(Cc3ccc(F)cc3Cl)S2(=O)=O)cc1	none
CCC(CO)N(Cc1ccsc1)Cc1sccc1C (stereo not drawn)	none
COCCN1CC(Nc2nc(-c3cccnc3)nc3c2CCNC3)CC1=O (stereo not drawn)	none
CCCc1cnc(C)nc1N1CCN(Cc2nc3ccccc3[nH]2)CC1	none
NC(=O)CSc1cc(N2CCCCC2)ncn1	none
Cc1ccc(-n2ncc3c(-n4nc(C)cc4NC(=O)c4cccc(Cl)c4)ncnc32)c(C)c1	none
Cc1nc(-c2ccc(C(=O)N3CCCC3C(=O)Nc3ccc(C(C)C)cc3)cc2)no1 (stereo not drawn)	none
CCc1nnc(NC(=O)C2CCN(c3ncnc4c3nc3n4CCCCC3)CC2)s1	none
Cc1cccc(Cn2c(CNS(=O)(=O)c3ccccc3)nc3cccnc32)c1	FECH inh active
CCc1ccc2c(c1)-c1ccccc1S(=O)(=O)N2CC(=O)N1CCN(CC)CC1	FECH inh active
Cc1ccc(C2=CC(c3ccccc3Cl)n3nc(NC(=O)c4cccc(Cl)c4)nc3N2)cc1 (stereo not drawn)	FECH inh active
O=C(CN1CCCN(Cc2ccccc2)S1(=O)=O)NCc1ccc(Cl)cc1	none
CCc1c(C)nc2ncnn2c1Sc1ccc(NS(=O)(=O)c2ccc(CC(C)C)cc2)cc1	none
CC(CCNC(=O)c1cc(Cn2cnc3ccccc32)[nH]n1)n1ccnc1 (stereo not drawn)	none
CCCNC(=O)c1[nH]cnc1C(=O)NC1CCCCNC1=O (stereo not drawn)	none
Cc1ccc(NC(=O)CN2CCN(Cc3cccc(C)c3)S2(=O)=O)cc1	FECH inh active
Cc1cc(NC(=O)CSCc2ccccc2)n(-c2ncnc3c2cnn3-c2cccc(C)c2C)n1	none
CCc1c(C)nc2ncnn2c1Sc1ccc(NC(=O)Nc2ccc(F)cc2)cc1	none
COc1ccccc1-c1ccc(NC2COC3(CCCC3)C2)nn1 (stereo not drawn)	none
CCCNC(=O)Cn1c(=O)n(Cc2ccc(C(=O)NC)cc2)c(=O)c2cc(OC)c(OC)cc21	none
Cc1nn(-c2cc(N3CCCC3)ncn2)c(C)c1CCC(=O)NCCc1ccc(Cl)cc1	none
COc1cccc(CNC(=O)CSc2cc(Oc3cc(C)cc(C)c3)ncn2)c1OC	FECH inh active
CN(C)c1nc2ncnc(SCC(=O)Nc3ccccc3F)c2s1	none
CCc1ccc(C2=C(C)C(=O)N(CC(=O)Nc3cc(C)ccc3OC)S2(=O)=O)cc1	none
Cc1ccc(CN2CCCN(CC(=O)NCc3ccccc3)S2(=O)=O)cc1	FECH inh active
COc1ccc(-c2cc(N3CCN(C(=O)Nc4ccc(C)c(Cl)c4)CC3)ncn2)cc1	none
Cc1cc(Oc2ccccc2)nc(-n2cnc(SCCOc3ccccc3C)n2)n1	none
COc1ccc(-c2ncc3c(=O)n(Cc4cccc(C)c4)c(=O)n(C)c3n2)cc1	none
CC1CCN(c2ccc(NC(=O)CN3C(=O)c4ccccc4S3(=O)=O)cc2Cl)CC1	none
CSCCCNc1ncnc2c1CCN(C(=O)c1cccnc1)C2	none
COc1ccccc1NC(=O)Nc1nc(CC(=O)Nc2ccccc2)cs1	none
COc1ccc(OC)c(NC(=O)CN2CCCN(Cc3ccc(C)cc3)S2(=O)=O)c1	none
COc1cccc(Nc2ncnc3sc(C)c(S(=O)(=O)N4CCCCC4)c23)c1	none
Cc1ccc(CNC(=O)c2nc3ccccc3n(C)c2=O)cc1	FECH inh active
Cc1ccc(CN2CCN(CC(=O)Nc3ccccc3F)S2(=O)=O)cc1	none
Cc1cccc(NCc2cc(=O)n3[nH]c(-c4ccc(C(C)(C)C)cc4)nc3n2)c1C	none
COc1ccc(Cl)c(CN2CCN(c3ncc(F)cn3)CC2)c1F	none
